Source: PubChem BioAssay (several laboratories)
Hits are enriched below; roughly 1.8% of the tested compounds scored in any of these assays.
PriA SSB inh – inhibitors of Klebsiella pneumoniae PriA binding to SSB C-terminal tail, primary screen, biochemical, AlphaScreen. PriA–SSB C-terminal tail interaction (Klebsiella pneumoniae). AlphaScreen SSBct-PriA binding, biotinylated peptide. inhibition, % at 33 µM. 430,000 tested, 0.6% active. AID 1272365, 2023; in the data active = inhibition mostly above about 37%, no sharp cut-off; inactive = mostly below about 20%
MazF activator – activators of E. coli MazEF toxin-antitoxin RNase, primary screen, biochemical, fluorescence, uHTS; activation, % at 20 µM; AID 504720, 2011; Endoribonuclease toxin MazF (Escherichia coli (strain K12)), P0AE70; 350,000 tested, 0.32% active; FAM/BHQ RNA-DNA oligo cleavage fluorescence, 5 h; in the data active = activation above about 50%
Target sequence (P0AE70 whole entry, looked up): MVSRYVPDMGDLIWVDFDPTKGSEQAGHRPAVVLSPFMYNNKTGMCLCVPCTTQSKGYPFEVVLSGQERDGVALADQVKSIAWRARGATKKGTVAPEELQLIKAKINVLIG
PfHsp40 rescue – rescue of yeast from PfHsp40 toxicity, primary screen, S. cerevisiae, ATP luminescence; S. cerevisiae expressing PfHsp40, growth rescue; growth rescue, % at 12.5 µM; 340,000 tested, 0.68% active; AID 504582, 2011; in the data active = growth rescue above about 28%, passing the limit was not always enough;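 also: yeast W303a lacking pdr1 and pdr3 grown in galactose medium; growth measured after three days at 30 °C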
PrP UTR inh – inhibition of PrP 5' UTR reporter expression; 340,000 tested, 0.35% active; inhibition, % (test concentration not listed); AID 488862, 2010; cell-based PrP 5' UTR mRNA reporter, plate reader; in the data active = inhibition above about 52%
PrPC TRFRET – inhibitors of human cell surface prion protein PrPC, primary screen, cell-based, TR-FRET; Major prion protein (Homo sapiens), P04156; TR-FRET read-out; inhibition, % at 13.8 µM; 370,000 tested, 0.43% active; in the data active = inhibition above about 24%
Of the large screens only hits and unclear results are named; the others gave an inactive call; ! = not active in a repeat.

CCN1CCCc2cc(CCNC(=O)c3ccc(OC(C)C)cc3)ccc21	PriA SSB inh 61.0 (no result: MazF activator, PfHsp40 rescue, PrP UTR inh, PrPC TRFRET)
COc1cc(OC)c2c(-c3ccccc3)cc(=O)oc2c1C(CCN1CCCCC1)c1ccc2c(c1)OCO2 (stereo not given)	none
O=C(c1ccc(-c2cc(O)c3ncccc3c2)cc1)N1CCNCC1	PriA SSB inh 74
COc1ccc(C(=O)Cn2nc(C3CC3)c3cnn(-c4cccc(Cl)c4)c3c2=O)cc1	none (no result: MazF activator, PfHsp40 rescue, PrP UTR inh, PrPC TRFRET)
CN1CCN(C(=S)c2cn(CCOc3ccccc3)c3ccccc23)CC1	none
O=S(=O)(O)c1cc(Cl)cc(N=Nc2ccc(O)cc2O)c1O	PfHsp40 rescue 58
CC(=O)c1cc2c(C)c(C(=O)c3ccccc3)oc2cc1O	MazF activator 89
COc1cc(OC)c2c(-c3ccccc3)cc(=O)oc2c1C(CCN1CCCCC1)c1ccc(N(C)C)cc1 (stereo not given)	PriA SSB inh 74 (no result: PrPC TRFRET)
O=C(Nc1onc2c1CCC2)c1ccc(F)cc1	none (no result: MazF activator, PfHsp40 rescue, PrP UTR inh, PrPC TRFRET)
Cc1ccc(S(=O)(=O)c2cccc(S(=O)(=O)N3CCOCC3)c2)cc1S(=O)(=O)N1CCOCC1	none
COC(=O)Nc1ccc(S(=O)(=O)N2CCC(C(=O)N3CCCCC3C)CC2)cc1 (stereo not given)	none
Nc1nc(C2C(=O)CCCC2=O)cs1	PriA SSB inh 58
COc1ccc(C)c2sc(N(CCN(C)C)C(=O)c3ccc4ccccc4c3)nc12	PriA SSB inh 43!
C[C@]12C(=O)N(c3ccccc3)C(=O)N1[C@H]1c3ccccc3OC[C@@H]1[C@H]2c1ccccc1	PfHsp40 rescue 98
Cc1cc(-c2nnc(NC(=O)Cc3ccc(S(C)(=O)=O)cc3)o2)n(C)n1	PriA SSB inh 43 (no result: MazF activator, PfHsp40 rescue, PrP UTR inh, PrPC TRFRET)
Cc1ccc(NC(=O)CSc2nsc(SCC(=O)Nc3ccc(C)cc3C)c2C#N)c(C)c1	PfHsp40 rescue 55
Cc1nc2sc(C)c(C)c2c(=O)[nH]1	none
Cc1ccccc1NC(=O)CNC(=O)Cc1cccc2ccccc12	none
Nc1cc(N)nc(SCC(=O)NC(=O)NC2CCCC2)n1	none
CC12CCC(O)CC1CCC1C2CCC2(C)C(C3=CC(=O)OC3)C(O)CC12O (stereo not given)	none
CCN1CCCc2cc(CCNC(=O)C(=O)NCCN3CCOCC3)ccc21	none (no result: MazF activator, PfHsp40 rescue, PrP UTR inh, PrPC TRFRET)
COc1ccc2c(c1)[C@H]1[C@H](CO2)[C@H](c2ccccc2)[C@]2(C)C(=O)Nc3ccc(C)cc3C(=O)N12	none
Cc1ccc(C(=O)N2CCN(S(C)(=O)=O)C2)cc1	none
COC(=O)C1=C(C)N(Cc2ccc(C(F)(F)F)cc2)C(=NCc2ccccc2C(F)(F)F)NC1c1ccccc1 (stereo not given)	none (no result: PriA SSB inh, MazF activator, PfHsp40 rescue, PrP UTR inh)
Nc1nc(C2CC(=O)OC23CCCCC3)cs1 (stereo not given)	none
FC(F)(F)Oc1ccc(NC(=S)Nc2ccc(OC(F)(F)F)cc2)cc1	PfHsp40 rescue 145
